# Results reported in PubChem BioAssay (NCATS).
# Results filed as inconclusive are left out. A call without a number means that no potency is given here. The source made the active and inactive calls. Unless noted, the call rests on the fitted dose curve; in most records, active means well fitted curve in the direction sought with a large enough effect; inconclusive means small, poorly fitted or top-dose-only effect, or another doubt; inactive means no such curve, though single readings can be large; an effect the other way counts as inactive or inconclusive.
# Legend:
# [1] = target: Aldehyde dehydrogenase, mitochondrial (Homo sapiens) (UniProt P05091); test: qHTS for Inhibitors of the Aldehyde Dehydrogenase Family (ALDH2) Primary screen (AID 2061308); conditions: ALDH2 enzyme inhibition qHTS, 1536-well; series mostly up to 56 µM; further: nearly all actives have a fitted effect of over 55% in size; further: potency means the concentration at half of the fitted maximal effect
# [2] = target: Retinaldehyde dehydrogenase 3 (Homo sapiens) (UniProt P47895); test: qHTS for Inhibitors of the Aldehyde Dehydrogenase Family (ALDH1A3) Validation screen (AID 2061312); conditions: ALDH1A3 enzyme inhibition qHTS validation, fluorescence; series mostly up to 84.7 µM; further: nearly all actives have a fitted effect of over 45% in size; further: potency means the concentration at half of the fitted maximal effect
# [3] = target: Retinaldehyde dehydrogenase 3 (Homo sapiens) (UniProt P47895); test: qHTS for Inhibitors of the Aldehyde Dehydrogenase Family (ALDH1A3) Primary screen (AID 2061315); conditions: ALDH inhibition qHTS; series mostly up to 56 µM
# [4] = target: Aldehyde dehydrogenase, mitochondrial (Homo sapiens) (UniProt P05091); test: qHTS for Inhibitors of the Aldehyde Dehydrogenase Family (ALDH2) Confirmatory screens (AID 2061303; active means well fitted inhibition curve with a large enough effect; title and protocol of this record describe different tests; further: nearly all actives have a fitted effect of over 45% in size; further: potency means the concentration at half of the fitted maximal effect); conditions: ALDH inhibition qHTS; series mostly up to 45.4 µM
# [5] = target: Retinaldehyde dehydrogenase 3 (Homo sapiens) (UniProt P47895); test: qHTS for Inhibitors of the Aldehyde Dehydrogenase Family (ALDH1A3) Confirmatory screens (AID 2061311); conditions: ALDH inhibition qHTS; series mostly up to 46 µM; further: nearly all actives have a fitted effect of over 60% in size; further: potency means the concentration at half of the fitted maximal effect
# [6] = target: Retinal dehydrogenase 2 (Homo sapiens) (UniProt O94788); test: qHTS for Inhibitors of the Aldehyde Dehydrogenase Family (ALDH1A2) Confirmation screens (AID 2061314); conditions: ALDH1A2 enzyme inhibition qHTS confirmation; series mostly up to 45.9 µM; further: nearly all actives have a fitted effect of over 65% in size; further: potency means the concentration at half of the fitted maximal effect
# [7] = target: Aldehyde dehydrogenase 1A1 (Homo sapiens) (UniProt P00352); test: qHTS for Inhibitors of the Aldehyde Dehydrogenase Family (ALDH1A1) Confirmatory screens (AID 2061316); conditions: ALDH inhibition qHTS; series mostly up to 47.3 µM; further: nearly all actives have a fitted effect of over 65% in size; further: potency means the concentration at half of the fitted maximal effect
# [8] = qHTS for Inhibitors of the Aldehyde Dehydrogenase Family (ALDH1A2, ALDH1A3, ALDH2, ALDH3A1) (AID 2061307); conditions: ALDH inhibition qHTS; series mostly up to 50.3 µM; further: test system not described further here; potency means the concentration at half of the fitted maximal effect; nearly all actives have a fitted effect of over 50% in size
# [9] = BET inhibitor-based combinations targeting novel dependencies in MECOM-rearranged (r) AML: SET-2 cell line (AID 2202231); conditions: SET-2 AML cells viability, CellTiter-Glo luminescence, 48 h; viability: hits give low values, concentration not given here; further: potency means the concentration at half of the fitted maximal effect; nearly all actives have a fitted effect of over 35% in size
# Outline: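 A 48 hr incubation preceded viability reading by CellTiter-Glo, with 15 min room-temperature development. Dose series had 11 points; normalization used DMSO and empty wells; AUC was computed and mean-centered per line as Z-AUC.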
# [10] = BET inhibitor-based combinations targeting novel dependencies in MECOM-rearranged (r) AML: MV-4-11 cell line (AID 2202233); conditions: MV-4-11 AML viability, CellTiter-Glo luminescence, 48 h; series mostly up to 46 µM; further: potency means the concentration at half of the fitted maximal effect; nearly all actives have a fitted effect of over 45% in size
# Outline: (§1)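 Each compound is tested in an 11-point concentration series against 500 seeded cells/well for 48 hr. The luminescent viability signal is normalized to DMSO and blank wells, then reduced to AUC and a cell-line-centred Z-AUC.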
# [11] = BET inhibitor-based combinations targeting novel dependencies in MECOM-rearranged (r) AML: HNT-34 cell line (AID 2202234); conditions: HNT-34 AML viability, CellTiter-Glo luminescence, 48 h; series mostly up to 46 µM; further: potency means the concentration at half of the fitted maximal effect; nearly all actives have a fitted effect of over 35% in size
# Outline: as §1
compound,measurement,setting,value
Cc1cc(C)nc(SCC(=O)Nc2ncc(Cc3cccc4ccccc34)s2)n1,Potency,[1],inactive
same,Potency,[2],inactive
same,Potency,[3],inactive
Oc1ccc2nc(CN3CCC(Cc4ccccc4F)CC3)[nH]c2c1,Potency,[1],inactive
same,Potency,[2],inactive
same,Potency,[3],inactive
O=C1c2cccc3cccc(c23)C(=O)N1CCN1CCN(S(=O)(=O)c2cccc([N+](=O)[O-])c2)CC1,Potency,[4],inactive
same,Potency,[5],inactive
same,Potency,[6],inactive
same,Potency,[7],inactive
Brc1c(NC2=NCCN2)ccc2nccnc12,Potency,[8],11.3 µM (active)
same,Potency,[5],5.65 µM (active)
same,Potency,[6],8.96 µM (active)
same,Potency,[7],11.3 µM (active)
C(#Cc1cccc(CN2CCOCC2)c1)CCN1CCCCC1,Potency,[1],inactive
same,Potency,[2],20 µM (active)
same,Potency,[3],inactive
C=C1C(=O)OC2C1CCC(=C)C1CC(OC(C)=O)C(=C)C12 (stereo unspecified),Potency,[4],inactive
same,Potency,[1],inactive
same,Potency,[3],inactive
FC(F)(F)c1ccccc1-c1cc(C(F)(F)F)c2nc(C3=NOC4(CCCCC4)C3)[nH]c2c1,Potency,[1],inactive
same,Potency,[2],inactive
same,Potency,[3],inactive
N#Cc1nc2c(nc1C#N)-c1ccccc1C2=O,Potency,[4],10 µM (active)
same,Potency,[5],inactive
same,Potency,[7],inactive
O=C(OC[C@H]1O[C@H](O[C@]2(CO)O[C@H](CO)[C@@H](O)[C@@H]2O)[C@H](O)[C@@H](O)[C@@H]1O)c1ccccc1,Potency,[1],inactive
CN(C)C(=O)C(O)C(Cc1ccccc1)NC(=O)c1cc2cc(Cl)ccc2[nH]1 (stereo unspecified),Potency,[1],inactive
same,Potency,[2],inactive
same,Potency,[3],inactive
c1cc(NCCc2c[nH]c3ccccc23)cc(Nc2ccncc2)c1,Potency,[4],25.1 µM (active)
same,Potency,[1],10 µM (active)
same,Potency,[3],inactive
same,Potency,[7],11.3 µM (active)
O=C(c1c(F)ccc(NS(=O)(=O)N2CC[C@@H](F)C2)c1F)c1c[nH]c2ncc(-c3cnc(C4CC4)nc3)cc12,Potency,[8],22.4 µM (active)
same,Potency,[1],inactive
same,Potency,[6],inactive
same,Potency,[3],inactive
same,Potency,[9],16.6 µM (active)
same,Potency,[10],18.6 µM (active)
same,Potency,[11],5.9 µM (active)
